# Experimental data as given in ChEMBL document CHEMBL3988442, “University of Dundee, Small-Polar-MMV Screening Library” (2021).
# Target: T1, Aspartate--tRNA(Asp/Asn) ligase (Mycobacterium tuberculosis (strain ATCC 25618 / H37Rv)) (UniProt P9WFW3); note: in the data most compounds retested in dose-response had high values
# T1 sequence (whole entry): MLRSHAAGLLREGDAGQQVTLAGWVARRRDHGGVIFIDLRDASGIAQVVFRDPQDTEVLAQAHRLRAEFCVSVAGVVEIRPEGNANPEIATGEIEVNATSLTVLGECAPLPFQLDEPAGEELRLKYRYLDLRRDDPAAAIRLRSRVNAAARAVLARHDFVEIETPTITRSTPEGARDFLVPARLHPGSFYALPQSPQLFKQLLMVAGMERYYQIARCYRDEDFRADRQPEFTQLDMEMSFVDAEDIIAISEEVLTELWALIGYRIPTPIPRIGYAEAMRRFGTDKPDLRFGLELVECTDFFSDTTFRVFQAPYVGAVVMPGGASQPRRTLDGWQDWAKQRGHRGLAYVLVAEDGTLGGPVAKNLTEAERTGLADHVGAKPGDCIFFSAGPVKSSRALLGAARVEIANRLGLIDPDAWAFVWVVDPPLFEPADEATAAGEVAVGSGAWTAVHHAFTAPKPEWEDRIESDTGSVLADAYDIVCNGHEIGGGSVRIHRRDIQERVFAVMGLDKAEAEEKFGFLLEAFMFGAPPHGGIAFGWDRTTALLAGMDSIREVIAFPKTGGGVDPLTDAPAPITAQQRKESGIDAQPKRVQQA
# Assay: Assay for Asp RNA synthetase-1 from Mycobacterium tuberculosis
# Format: functional
# Set-up: scale not given: direction of the effect not stated beside the values
# Settings: 30 µM
row,SMILES,Percent Effect
1,CC(C)(O)CN1CCN(C(=O)c2cc3ccccc3c(=O)[nH]2)CC1,-2.19%
2,CCn1c(C)nnc1CN(C)C1CCN(Cc2nccn2C)C1 (stereo not given),1.34%
3,Nc1cc2c(nn1)CCN(C(=O)CC1CCCC1)C2,-1.69%
4,Cc1cnccc1N1CCCN(C(=O)CCCc2cn[nH]c2)CC1,-0.632%
5,CCOc1nnc(CN2CCOC(CNc3cccnn3)C2)s1 (stereo not given),4.86%
6,Cc1nc(C)n(CC2CN(CCc3ccncc3)CCO2)n1 (stereo not given),1.98%
7,Cc1oncc1C(=O)NCc1cc(=O)n2c(n1)CN(C)CCC2,16%
8,COc1ccc(C2CC(=O)Nc3c2nc2n3CCCC2)cc1O (stereo not given),-2%
9,c1coc(-c2nnc(CN3CCOC(Cn4cccn4)C3)o2)c1 (stereo not given),-4.34%
10,CN(C)Cc1ccnc(C2CCCN2Cc2cc[nH]n2)n1 (stereo not given),-4.42%
11,Cc1nn(CC(=O)N2CCCCC2Cn2cccn2)c(C)c1Cl (stereo not given),-0.127%
12,CCC1=N[C@@]2(CC[C@@H]3CN(C(=O)NCC(C)C)C[C@@H]32)C(=O)N1CC(C)C,4.11%
13,COCC1CN(Cc2ccc(C)o2)Cc2ncn(CC3CC3)c21 (stereo not given),-3.92%
14,COC[C@@H]1CC[C@H]2[C@H](CCN2S(=O)(=O)c2cccc(C)c2)O1,3.92%
15,CC(C)c1nc2n(n1)CC(NCc1nc(-c3cccnc3)no1)CC2 (stereo not given),-2.88%
16,Cc1nn(C)cc1CN(C)Cc1cc2c(cc1OC(F)F)OCO2,3.57%
17,COc1ccc(C(=O)N2CCC(Nc3cccnn3)CC2)c(OC)c1,-0.568%
18,O=C(NCc1ccc(-n2cncn2)nc1)c1ccoc1,3.8%
19,CNC(=O)NC(=O)Cn1cc(-c2ccccc2)cn1,-2.46%
20,Cc1nc(C)n(CC2CCCN(CCOc3cccc(C#N)c3)C2)n1 (stereo not given),2%

row,SMILES,Percent Effect
1,CCOC1COC2(CCN(Cc3cccc(F)c3)CC2)C1 (stereo not given),-3.19%
2,Cc1ccsc1CN(Cc1ccccn1)CC(C)C,-2.01%
3,Cn1cccc1C(=O)N1CCCC2(CCN(CCN3CCCC3)C2=O)C1 (stereo not given),-3.77%
4,CN(CCCNC(=O)N1CCCC1c1ccsc1)c1ccccn1 (stereo not given),-3.28%
5,O=C(CN1CCN(CC(O)C2CC2)CC1)NCc1ccc(F)cc1 (stereo not given),-0.889%
6,COCCNC(=O)[C@H]1C[C@@H]2CCN(c3nncs3)C[C@H]2O1,1.82%
7,O=C(CN1CCC(N2CCNC2=O)CC1)NCC(F)(F)F,-5.14%
8,Cc1nc(C2CCCN2CC(=O)N2CCCc3ccccc32)no1 (stereo not given),2.35%
9,CCCn1c(C)c(CC(=O)N(C)CCOC)c2c1CC(C)(C)CC2=O,1.4%
10,CCc1nc(CN2CCCC(NCc3nc4cccnc4[nH]3)C2)no1 (stereo not given),-3%
11,COc1ncccc1NC(=O)NCC1CCS(=O)(=O)C1 (stereo not given),1.33%
12,COc1ccccc1CC(=O)NS(=O)(=O)c1cncc(Br)c1,-6.19%
13,COc1cc(C(=O)N(Cc2ccco2)C2CC2)cc2c1OCCO2,1.56%
14,COCCOc1ccc(NC(=O)N(C)Cc2ccsc2)cn1,0.514%
15,Cc1cccc(OCCC(=O)N(C)CCC#N)c1C,0.839%
16,CC(Cn1cccn1)NC(=O)Cc1cccs1 (stereo not given),-2.6%
17,Cc1nnc(N2CCCC3(CN(Cc4ccc(C)s4)CCO3)C2)o1 (stereo not given),0.479%
18,Cc1nnc(NC(=O)NCc2cccnc2N(C)C)s1,-2.76%
19,CO[C@@H]1CC[C@H]2[C@H]1OCCN2C(=O)COc1ccc(F)cc1,-2.58%
20,CCc1cnc(N2CCC3(CC2)CN(c2cccnc2)C(=O)CO3)nc1,6.49%

# Target: Shiga toxin 2 (Escherichia coli O157:H7) (UniProt P09385+P09386)
# Assay: E. coli 0.157:H7 Shiga Toxin SOP - stx2 screening assay
# Format: functional
# Set-up: scale not given: direction of the effect not stated beside the values
# Settings: 30 µM
row,SMILES,Percent Effect
1,CC(C)(O)CN1CCN(C(=O)c2cc3ccccc3c(=O)[nH]2)CC1,-6.56%
2,CCn1c(C)nnc1CN(C)C1CCN(Cc2nccn2C)C1 (stereo not given),-37.8%
3,Nc1cc2c(nn1)CCN(C(=O)CC1CCCC1)C2,2.23%
4,Cc1cnccc1N1CCCN(C(=O)CCCc2cn[nH]c2)CC1,-13.3%
5,CCOc1nnc(CN2CCOC(CNc3cccnn3)C2)s1 (stereo not given),-50.9%
6,Cc1nc(C)n(CC2CN(CCc3ccncc3)CCO2)n1 (stereo not given),-14.2%
7,Cc1oncc1C(=O)NCc1cc(=O)n2c(n1)CN(C)CCC2,-2%
8,COc1ccc(C2CC(=O)Nc3c2nc2n3CCCC2)cc1O (stereo not given),-3.52%
9,c1coc(-c2nnc(CN3CCOC(Cn4cccn4)C3)o2)c1 (stereo not given),3.23%
10,CN(C)Cc1ccnc(C2CCCN2Cc2cc[nH]n2)n1 (stereo not given),9.83%
11,Cc1nn(CC(=O)N2CCCCC2Cn2cccn2)c(C)c1Cl (stereo not given),-13.2%
12,CCC1=N[C@@]2(CC[C@@H]3CN(C(=O)NCC(C)C)C[C@@H]32)C(=O)N1CC(C)C,-9.55%
13,COCC1CN(Cc2ccc(C)o2)Cc2ncn(CC3CC3)c21 (stereo not given),-13.7%
14,COC[C@@H]1CC[C@H]2[C@H](CCN2S(=O)(=O)c2cccc(C)c2)O1,-4.66%
15,CC(C)c1nc2n(n1)CC(NCc1nc(-c3cccnc3)no1)CC2 (stereo not given),-31.5%
16,Cc1nn(C)cc1CN(C)Cc1cc2c(cc1OC(F)F)OCO2,-11.3%
17,COc1ccc(C(=O)N2CCC(Nc3cccnn3)CC2)c(OC)c1,8.84%
18,O=C(NCc1ccc(-n2cncn2)nc1)c1ccoc1,-9.83%
19,CNC(=O)NC(=O)Cn1cc(-c2ccccc2)cn1,5.7%
20,Cc1nc(C)n(CC2CCCN(CCOc3cccc(C#N)c3)C2)n1 (stereo not given),12.2%

row,SMILES,Percent Effect
1,CCOC1COC2(CCN(Cc3cccc(F)c3)CC2)C1 (stereo not given),-3.58%
2,Cc1ccsc1CN(Cc1ccccn1)CC(C)C,-3.58%
3,Cn1cccc1C(=O)N1CCCC2(CCN(CCN3CCCC3)C2=O)C1 (stereo not given),-30.4%
4,CN(CCCNC(=O)N1CCCC1c1ccsc1)c1ccccn1 (stereo not given),-79.8%
5,O=C(CN1CCN(CC(O)C2CC2)CC1)NCc1ccc(F)cc1 (stereo not given),-4.46%
6,COCCNC(=O)[C@H]1C[C@@H]2CCN(c3nncs3)C[C@H]2O1,-18.8%
7,O=C(CN1CCC(N2CCNC2=O)CC1)NCC(F)(F)F,-3.06%
8,Cc1nc(C2CCCN2CC(=O)N2CCCc3ccccc32)no1 (stereo not given),-12.2%
9,CCCn1c(C)c(CC(=O)N(C)CCOC)c2c1CC(C)(C)CC2=O,-6.17%
10,CCc1nc(CN2CCCC(NCc3nc4cccnc4[nH]3)C2)no1 (stereo not given),-27.7%
11,COc1ncccc1NC(=O)NCC1CCS(=O)(=O)C1 (stereo not given),-1.65%
12,COc1ccccc1CC(=O)NS(=O)(=O)c1cncc(Br)c1,10.1%
13,COc1cc(C(=O)N(Cc2ccco2)C2CC2)cc2c1OCCO2,-6.37%
14,COCCOc1ccc(NC(=O)N(C)Cc2ccsc2)cn1,-8.11%
15,Cc1cccc(OCCC(=O)N(C)CCC#N)c1C,8.57%
16,CC(Cn1cccn1)NC(=O)Cc1cccs1 (stereo not given),-16.8%
17,Cc1nnc(N2CCCC3(CN(Cc4ccc(C)s4)CCO3)C2)o1 (stereo not given),-45.3%
18,Cc1nnc(NC(=O)NCc2cccnc2N(C)C)s1,-16.1%
19,CO[C@@H]1CC[C@H]2[C@H]1OCCN2C(=O)COc1ccc(F)cc1,-2.38%
20,CCc1cnc(N2CCC3(CC2)CN(c2cccnc2)C(=O)CO3)nc1,-6.76%
